From PubChem BioAssay (EPA / NIEHS)
Inconclusive results are not listed. Activity calls are given as the source filed them. Rule for the calls, unless noted: active = hit-call score of the fitted dose curve at least 0.9, where 1 is the maximum; inactive = score below 0.9.

Assays:
[1] = CCTE_Mundy_HCI_Cortical_Synap_Neur_Matur_NeuriteLength: CCTE's Synaptogenesis and Neurite Maturation Assay in rat cortical cells for Neurite Length, Mundy Lab (AID 2284214)
Outline: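 Rat cortical neurons, AraC at DIV 5; compound + media change DIV 7, end DIV 12 (288.33 h). Fix, MAP2/synaptophysin/Hoechst immunostain, automated HCI of neurite length vs DMSO.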

[2] = CCTE_Mundy_HCI_Cortical_Synap_Neur_Matur_NeuriteSpotCountPerNeuron: CCTE's Synaptogenesis and Neurite Maturation Assay in rat cortical cells for Neurite Spot Count per Neuron Count, Mundy Lab (AID 2284215)
Outline: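 High-content imaging counts synaptophysin puncta along MAP2-labelled neurites per neuron after chemical exposure of rat cortical cells from DIV 7 to termination at DIV 12 (AraC added DIV 5). Loss of signal relative to DMSO.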

[3] = CCTE_Mundy_HCI_Cortical_Synap_Neur_Matur_SynapseCount: CCTE's Synaptogenesis and Neurite Maturation Assay in rat cortical cells for Synapse Count, Mundy Lab (AID 2284218)
Outline: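 Primary rat cortical culture; AraC DIV 5 to arrest glia; compound + media change DIV 7; terminated DIV 12. PFA/Hoechst fix, anti-MAP2 + anti-synaptophysin immunostain; HCI synapse count/neuron; DMSO = baseline.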

[4] = CCTE_Mundy_HCI_Cortical_Synap_Neur_Matur_NeuriteCount: CCTE's Synaptogenesis and Neurite Maturation Assay in rat cortical cells for Neurite Count, Mundy Lab (AID 2284222);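 note: exposure from day 7 to day 12 in vitro with readout at day 12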
Outline: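 Chemical exposure runs DIV 7–12 in rat cortical cultures, glia suppressed by AraC at DIV 5; measurement is at DIV 12. Imaging-derived neurite counts are fitted against DMSO baseline.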

[5] = CCTE_Mundy_HCI_Cortical_Synap_Neur_Matur_CellBodySpotCount: CCTE's Synaptogenesis and Neurite Maturation Assay in rat cortical cells for Cell Body Spot Count, Mundy Lab (AID 2284223)
Outline: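 High-content imaging counts synaptophysin puncta on neuronal cell bodies per neuron after MAP2/synaptophysin immunostaining. Rat primary cortical cells, glia arrested with AraC at DIV 5, were exposed DIV 7–12; signal decrease measured against DMSO.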

[6] = CCTE_Mundy_HCI_hNP1_Pro_ResponderAvgInten: CCTE's Proliferation Assay in human neuroprogenitor cells, Mundy Lab (AID 2284224; active = hit-call score of the fitted dose curve at least 0.9, where 1 is the maximum)
Outline: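 Proliferation was scored as BrdU labelling intensity in human neural progenitors derived from WA09 embryonic cells, measured 26.25 hours after chemical dosing. Activity was fitted relative to DMSO.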

[7] = UKN2_HCS_IMR90_cell_viability: Viability Assessment in the University of Konstanz (UKN) Leist Lab Neural Crest Cell Migration Assay in human induced IMR90 Pluripotent Stem Cells (UKN2) (AID 2284233);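 note: viability of neural crest cells differentiated from IMR90 iPSC measured by calcein-AM fluorescence imaging; cells exposed to compound for 24 h after a 24 h migration phase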
Outline: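 Human IMR90-derived neural crest cells were allowed to migrate for 24 h into a cell-free zone, then exposed to test chemicals for 24 h. Calcein-AM and Hoechst staining with high-content imaging gave viability, analysed against DMSO baseline.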

[8] = CCTE_Mundy_HCI_Cortical_NOG_NeuronCount: CCTE's Neurite Outgrowth Assay in rat cortical cells for Neuron Count, Mundy Lab (AID 2284236; active = hit-call score of the fitted dose curve at least 0.9, where 1 is the maximum;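 note: neurons counted by imaging betaIII-tubulin and Hoechst stained cortical cells; cells exposed to compound for about 48 hours before fixation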)
Outline: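 Read-out: neuron number by high-content imaging of betaIII-tubulin (Alexa Fluor-488) and Hoechst-labelled rat primary cortical cells.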

[9] = CCTE_Mundy_HCI_Cortical_NOG_BPCount: CCTE's Neurite Outgrowth Assay in rat cortical cells for Branch Point Count, Mundy Lab (AID 2284237)
Outline: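 Measured 50.33 h after dosing, this morphology endpoint uses rat primary cortical cultures labelled for betaIII-tubulin. Branch points are quantified by high-content imaging, with DMSO as negative control and baseline.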

[10] = CCTE_Mundy_HCI_hNP1_Casp3_7: CCTE's Caspase-Glo 3/7 Assay in human neuroprogenitor cells for Apoptosis, Mundy Lab (AID 2284240)
Outline: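 Apoptosis is scored by activated caspase-3/7 luminescence in WA09-derived neural progenitor cells, measured 26.5 h after chemical dosing. Values represent gain of signal relative to DMSO vehicle.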

[11] = CCTE_Mundy_HCI_hNP1_CellTiter: CCTE's Cell Titer-Glo 2 Assay in human neuroprogenitor cells for Viability, Mundy Lab (AID 2284241; active = hit-call score of the fitted dose curve at least 0.9, where 1 is the maximum)
Outline: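 Human neural progenitor cells (hNP1, WA09-derived) were plated on poly-L-ornithine/laminin and grown 40 to 44 hours at 37 °C, 5% CO2 before chemical addition. Twenty-four hours later, ATP was measured by CellTiter-Glo luminescence; loss of signal versus DMSO indicates reduced viability.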

[12] = CCTE_Mundy_HCI_Cortical_Synap_Neur_Matur_NeuronCount: CCTE's Synaptogenesis and Neurite Maturation Assay in rat cortical cells for Neuron Count, Mundy Lab (AID 2284242; active = hit-call score of the fitted dose curve at least 0.9, where 1 is the maximum)
Outline: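 Neuron number was scored by automated high-content imaging of Hoechst- and MAP2-labelled rat primary cortical cells. Glial growth was arrested with AraC at DIV 5, compounds were applied from DIV 7, and cultures ended at DIV 12.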

[13] = IUF_NPC2c_oligodendrocyte_migration_120hr: Leibniz Research Institute for Environmental Medicine (IUF) 120-hour Neural Progenitor Cell Migration Assay for Oligodendrocyte Migration (NPC2c) (AID 2284297);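 note: O4-positive oligodendrocyte migration distance divided by radial glia migration distance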
Outline: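 Exposure runs 5 days from differentiation onset at 37C, seven concentrations plus solvent control, DMSO at most 0.1%, applied to primary hNPC spheres on laminin. After fixation, O4 immunostaining gives oligodendrocyte distance from the sphere core, relative to radial glia migration.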

[14] = IUF_NPC2a_radial_glia_migration_120hr: Leibniz Research Institute for Environmental Medicine (IUF) 120-hour Neural Progenitor Cell Migration Assay for Radial Glia Migration (NPC2a) (AID 2284298)
Outline: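 Migration distance in um, sphere core edge to migration-area edge, derived by nuclei-density algorithm from Hoechst images after 120 h compound exposure. Primary hNPC spheres differentiated on poly-D-lysine/laminin in N2 medium, 37C; medium half-replaced day 3.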

[15] = IUF_NPC2a_radial_glia_migration_72hr: Leibniz Research Institute for Environmental Medicine (IUF) 72-hour Neural Progenitor Cell Migration Assay for Radial Glia Migration (NPC2a) (AID 2284299)
Outline: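 Primary hNPC spheres, fetal brain GW 16-19, on PDL/laminin; DMEM/F12 3:1 + 1% N2. Compound dosed day 0, 7 conc. + SC, half-medium refresh day 3. 72 h brightfield, migration distance core-to-front (um), 4 directions averaged.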

[16] = IUF_NPC2b_neuronal_migration_120hr: Leibniz Research Institute for Environmental Medicine (IUF) 120-hour Neural Progenitor Cell Migration Assay for Neuron Migration (NPC2b) (AID 2284300)
Outline: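 TUBB3-positive neurons are imaged after 120 h of differentiation, and their mean distance from the sphere edge is normalised to radial glia migration. Single 0.3 mm fetal hNPC spheres on poly-D-lysine/laminin received 7 compound concentrations, ≤0.1% DMSO, refreshed at day 3.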

[17] = IUF_NPC3_neuronal_differentiation_120hr: Leibniz Research Institute for Environmental Medicine (IUF) 120-hour Neuronal Differentiation Assay (NPC3) (AID 2284301)
Outline: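 Single 0.3 mm neurospheres from human fetal cortex were plated in differentiation medium containing test compound. Medium was half-replaced on day 3. After 120 h cells were fixed, immunostained and imaged, and neuronal fraction was scored against DMSO control.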

[18] = IUF_NPC5_oligodendrocyte_differentiation_120hr: Leibniz Research Institute for Environmental Medicine (IUF) 120-hour Oligodendrocyte Differentiation Assay (NPC5) (AID 2284304; active = hit-call score of the fitted dose curve at least 0.9, where 1 is the maximum;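 note: primary human fetal neural progenitor spheres plated to migrate and differentiate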)
Outline: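 Oligodendrocyte differentiation scored as O4-positive cells, found by CNN image analysis, as percent of Hoechst-stained nuclei in the migration area. Scoring followed 5 days of exposure of plated hNPC neurospheres differentiating in DMEM/F12 N2 medium at 37C, with compound refreshed at day 3.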

[19] = IUF_NPC4_neurite_area_120hr: Leibniz Research Institute for Environmental Medicine (IUF) 120-hour Neuronal Morphology Assay for Neurite Area (NPC4) (AID 2284305; active = hit-call score of the fitted dose curve at least 0.9, where 1 is the maximum)
Outline: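 Neurite area is read out as the mean pixel area, excluding nuclei, of skeletonized TUBB3-positive neurons imaged after 120 h. Primary human neural progenitor spheres differentiated on poly-D-lysine/laminin with compound present from day 0. Activity was referenced to DMSO controls.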

[20] = IUF_NPC2-5_cytotoxicity_72hr: Cytotoxicity Assessment at 72 hours in the Leibniz Research Institute for Environmental Medicine (IUF) Neural Progenitor Cell Migration and Differentiation Assay for Cytotoxicity (NPC2-5) (AID 2284306; active = hit-call score of the fitted dose curve at least 0.9, where 1 is the maximum;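 note: LDH release into supernatant measured by resorufin fluorescence marking membrane damage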)
Outline: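 Membrane integrity loss was scored from fluorescence (RFU) of resorufin generated by LDH in culture supernatant, 72 h after dosing. Differentiating human progenitor spheres received seven serial compound concentrations alongside a solvent control.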

[21] = IUF_NPC2-5_cytotoxicity_120hr: Cytotoxicity Assessment at 120 hours in the Leibniz Research Institute for Environmental Medicine (IUF) Neural Progenitor Cell Migration and Differentiation Assay (NPC2-5) (AID 2284307; active = hit-call score of the fitted dose curve at least 0.9, where 1 is the maximum)
Outline: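 Membrane-integrity loss measured as LDH activity in medium supernatant via resazurin-to-resorufin fluorescence after 120 h exposure. hNPC spheres from GW 16-19 fetal cortex differentiated on poly-D-lysine/laminin, 37C, medium half-refreshed day 3; seven concentrations, DMSO max 0.1%.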

[22] = IUF_NPC2-5_cell_number_120hr: Cell Number Assessment at 120 hours in the Leibniz Research Institute for Environmental Medicine (IUF) Neural Progenitor Cell Migration and Differentiation Assay (NPC2-5) (AID 2284308);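 note: count of Hoechst-stained nuclei in migration zone around plated human neural progenitor spheres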
Outline: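 Counting of all Hoechst-stained nuclei in the migration area at 120 h, versus DMSO control. Primary hNPC spheres differentiated on poly-D-lysine/laminin in N2 medium at 37C, dosed from day 0 (7 concentrations, DMSO ≤0.1%), half-refed day 3.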

[23] = IUF_NPC2-5_viability_120hr: Viability Assessment at 120 hours in the Leibniz Research Institute for Environmental Medicine (IUF) Neural Progenitor Cell Migration and Differentiation Assay (NPC2-5) (AID 2284312)
Outline: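 Alamar blue resorufin fluorescence read after 5 days of differentiation, with compound present from day 0 and replenished at day 3. Primary hNPC spheres on laminin-coated plates, 37C; seven concentrations plus solvent control, fitted against DMSO.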

[24] = CCTE_Mundy_HCI_iCellGluta_NOG_NeuriteLength: CCTE's Neurite Outgrowth Assay in iCellGluta cells for Neurite Length, Mundy Lab (AID 2284318; active = hit-call score of the fitted dose curve at least 0.9, where 1 is the maximum)
Outline: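 Automated high-content imaging of betaIII-tubulin (Alexa Fluor-488) and Hoechst-stained cells gave neurite length, normalized to the DMSO baseline.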

[25] = IUF_NPC1_cytotoxicity_72hr: Cytotoxicity Assessment at 72 hours in the Leibniz Research Institute for Environmental Medicine (IUF) Neural Progenitor Cell Proliferation Assay (NPC1) (AID 2284332; active = hit-call score of the fitted dose curve at least 0.9, where 1 is the maximum;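 note: rising LDH signal means more cytotoxicity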)
Outline: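 Spheres of primary human neural progenitors are plated one per well on day 0 in growth-factor medium and dosed at once. After three days at 37C, supernatant LDH is measured fluorimetrically via resazurin reduction.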

[26] = CCTE_Mundy_HCI_iCellGluta_NOG_NeuronCount: CCTE's Neurite Outgrowth Assay in iCellGluta cells for Neuron Count, Mundy Lab (AID 2284340; active = hit-call score of the fitted dose curve at least 0.9, where 1 is the maximum;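 note: cells fixed about 48 h after compound addition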)
Outline: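 Neuron count read by automated high-content imaging of Hoechst 33342 and betaIII-tubulin/Alexa Fluor-488 labelling in human iPSC glutamatergic neurons. Activity fitted relative to DMSO.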

Measured: AC50

CCOP(=O)(Oc1cnc(C(C)(C)C)nc1)OC(C)C (stereo unspecified)
active: [24] 28.8 µM
inactive: all other assays above
